The results in this text go back to PubChem BioAssay (NCATS).

Results filed as inconclusive are left out. Where a call stands in place of a potency, no number is given. The source made the active and inactive calls. Calls come from the whole dose curve; as a rule, active = well fitted inhibition curve with a large enough effect; inconclusive = small, poorly fitted or top-dose-only effect; inactive = no such curve, though single readings can be large or run the other way.

The test system of the assay is Zika virus NS2B-NS3 protease (unlinked complex). Nature of the assay: Primary screen GU Rhodamine qHTS for Zika virus inhibitors: Unlinked NS2B-NS3 protease assay (AID 1347159). Note: nearly all actives have a fitted effect of over 60% in size. The conditions noted are these: Recombinant ZIKV NS2B-NS3 protease, Rhodamine110 substrate fluorescence; series mostly up to 107 µM. The gist of the method: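 Compounds, tested up to 114 microM, were incubated for 15 minutes with 25 nM unlinked NS2B-NS3 protease at pH 8.0. Cleavage of 1.5 microM Rhodamine110 substrate was then followed by fluorescence for 15 minutes.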
For orientation: Quantitative high-throughput screening tests each substance at several concentrations.
In the case of `COC(=O)c1c(CC=C(C)C)c(OC2OC(CO)C(O)C(O)C2O)c2ccccc2c1OC1OC(CO)C(O)C(O)C1O` (stereo not given), the Potency entry was “inactive”.

Regarding `CC(=O)O[C@H]1C[C@@H](O)C(C)(C)C2C[C@@H](OC(C)=O)[C@@]3(C)C4=CCC(C(CO)CC(O)C5OC5(C)C)[C@]4(C)CCC3[C@]21C` (stereo not given in full), the Potency result is “inactive”.

As to `COc1cc(CO)ccc1O[C@@H]1O[C@H](CO)[C@@H](O)[C@H](O)[C@H]1O`, the Potency entry is “inactive”.

For the compound `CCN(CCN(C)C)C(=O)CNCc1cc(C(N)=O)ccn1`, the Potency entry was “inactive”.

For the compound `CC1(C)CC2C(O)C3=C(CC(C)(O)C2C1)C(=O)OC3` (stereo not given), the Potency entry is “inactive”.

Consider `C/C=C/C(=O)OC1/C=C/C(O)C(OC(C)=O)CCC(=O)OC1C` (stereo not given), for which the Potency result was “inactive”.

With `C=C(C(=O)O)[C@@H]1CC[C@@]2(C)CCC[C@@](C)(O)[C@@H]2C1`, the Potency entry is “inactive”.

As to `CC(C)(C)NS(=O)(=O)c1ccc(-c2ccc3[nH]nc(N)c3c2)cc1`, the Potency result is “inactive”.

On to `CCOC(=O)CSc1nc2c(sc3ccccc32)c(=O)n1CCCN1CCCC1`, for which the Potency entry is “inactive”.

As for `CC(=O)c1[nH]cc(CCC(=O)O)c1CC(=O)O`, the Potency result is “inactive”.

In the case of `O=C(OCC1=CC(Cl)C(O)C(OC(=O)c2ccccc2)C1O)c1ccccc1` (stereo not given), the Potency entry is “inactive”.

On to `N#CN1CCC[C@@H](n2nc(-c3ccc(Oc4ccc(F)cc4F)cc3)c(C(N)=O)c2N)C1`, for which the Potency entry is “inactive”.

Consider `CC1OC(O[C@H]2CC[C@@]3(C)C(CC[C@]4(C)C3CC=C3C5CC(C)(C)CC[C@]5(C(=O)OC5OC(CO)C(OC6OCC(OC7OCC(O)C(O)C7O)C(O)C6O)C(O)C5O)CC[C@]34C)C2(C)C)C(O)C(O)C1OC1OC(CO)C(O)C(OC2OC(CO)C(O)C(O)C2O)C1O` (stereo not given in full), for which the activity change, negative = inhibition was 1.81% [at 19.1 µM] (inactive).

In the case of `Nc1ncnc2c1C(=O)N(c1ccc(C3CCC(CC(=O)O)CC3)cc1)CCO2` (stereo not given), the Potency result is “inactive”.

Regarding `C=CC(C)(O)C1CC2C3(C)CCCC(C)(C)C3C(O)C(O)C2(C)O1` (stereo not given), the Potency result is “inactive”.
